This note sets out measurements from ChEMBL document CHEMBL3988442, “University of Dundee, Small-Polar-MMV Screening Library” (2021).

SMILES strings stand for the structures. For some of these results: Entries with a potency or affinity are not part of this list.

Design in all cases: scale not given: direction of the effect not stated beside the values
The target in assay [1] is Protein translocase subunit SecA (Escherichia coli (strain K12)) (UniProt P10408). Put plainly: Assay to Identify E. coli SecA ATPase Inhibitors. The class given is functional. The note with it: 30 µM.
The target of assay [2] is T1, Ubiquitin-activating enzyme e1, putative (Leishmania donovani (strain BPK282A1)) (UniProt E9BSI1).
T1 sequence (whole entry): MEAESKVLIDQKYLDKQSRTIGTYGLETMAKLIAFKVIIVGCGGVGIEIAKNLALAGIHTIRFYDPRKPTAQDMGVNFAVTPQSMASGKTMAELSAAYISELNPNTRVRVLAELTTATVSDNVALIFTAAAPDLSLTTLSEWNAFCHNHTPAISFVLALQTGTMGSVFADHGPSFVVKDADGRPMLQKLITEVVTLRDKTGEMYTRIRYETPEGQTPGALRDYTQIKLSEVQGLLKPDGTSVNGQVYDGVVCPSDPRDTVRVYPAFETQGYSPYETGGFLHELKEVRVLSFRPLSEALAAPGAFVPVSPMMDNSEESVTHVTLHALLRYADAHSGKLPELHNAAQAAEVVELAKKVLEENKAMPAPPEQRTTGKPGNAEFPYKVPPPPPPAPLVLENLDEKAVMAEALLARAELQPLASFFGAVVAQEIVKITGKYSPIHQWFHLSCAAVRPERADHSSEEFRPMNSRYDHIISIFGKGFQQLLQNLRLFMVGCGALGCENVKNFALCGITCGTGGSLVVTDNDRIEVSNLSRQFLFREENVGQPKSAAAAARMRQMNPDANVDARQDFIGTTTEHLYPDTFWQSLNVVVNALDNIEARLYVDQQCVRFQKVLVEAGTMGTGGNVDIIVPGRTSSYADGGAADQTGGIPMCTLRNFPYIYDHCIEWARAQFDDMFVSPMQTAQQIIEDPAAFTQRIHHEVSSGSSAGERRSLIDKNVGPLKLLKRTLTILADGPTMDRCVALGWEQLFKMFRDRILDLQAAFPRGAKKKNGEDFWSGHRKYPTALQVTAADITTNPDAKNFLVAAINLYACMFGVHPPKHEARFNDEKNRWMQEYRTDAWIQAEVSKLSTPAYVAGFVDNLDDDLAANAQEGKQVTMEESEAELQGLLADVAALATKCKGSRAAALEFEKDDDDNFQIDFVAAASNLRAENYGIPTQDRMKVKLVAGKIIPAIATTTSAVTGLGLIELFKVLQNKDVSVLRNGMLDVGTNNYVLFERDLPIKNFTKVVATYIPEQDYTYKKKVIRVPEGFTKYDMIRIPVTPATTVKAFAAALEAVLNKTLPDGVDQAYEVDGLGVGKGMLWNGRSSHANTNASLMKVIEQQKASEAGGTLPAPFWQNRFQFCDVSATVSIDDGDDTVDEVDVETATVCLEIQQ
In words: Leishmania donovani Ubiquitin Activating Enzyme (LdE1). To be noted: 30 µM. The format is functional.

Assay [3] deals with AMP-activated protein kinase, AMPK (Homo sapiens) (UniProt P54646+O43741+P54619+Q9UGJ0+Q9Y478+Q13131+Q9UGI9). In words: AMP-dependent Kinase enzyme assay. An in vitro enzyme assay that detects ADP turnover that is directly proportional to AMPK activity. This uses naive AMPK that is activated during the assay with MK-8722. The class given is functional. The note with it: 30 µM.

Assay [4] concerns the target Sialic acid-binding Ig-like lectin 9 (Homo sapiens) (UniProt Q9Y336). In words: Hs-Siglec9 ALPHAscreen SOP 20170721. The note with it: 10 µM.
The subject of a further assay is Trypanosoma cruzi. In words: Trypanosoma cruzi phosphomannomutase and mannose-1-phosphate guanylyltransferase assay. The format is functional. The note with it: 10 µM.
The target of assay [5] is T2, Arginase-2, mitochondrial (Homo sapiens) (UniProt P78540).
T2 sequence (whole entry): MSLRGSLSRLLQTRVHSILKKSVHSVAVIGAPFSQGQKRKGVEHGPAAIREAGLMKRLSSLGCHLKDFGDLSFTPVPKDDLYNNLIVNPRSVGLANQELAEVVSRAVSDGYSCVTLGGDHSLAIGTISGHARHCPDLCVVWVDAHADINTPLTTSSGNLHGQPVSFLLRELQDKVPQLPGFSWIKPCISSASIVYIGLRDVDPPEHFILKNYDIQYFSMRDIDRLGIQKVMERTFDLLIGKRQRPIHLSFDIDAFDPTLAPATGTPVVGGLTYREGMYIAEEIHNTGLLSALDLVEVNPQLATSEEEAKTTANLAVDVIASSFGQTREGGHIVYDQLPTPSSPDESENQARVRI
Put plainly: in vitro enzyme assay to detect the production of urea directly proportional to the activity of Arginase II. Further: in the data most compounds retested in dose-response had high values. The class given is functional. To be noted: 33.3 µM.

Assay [6] deals with T3, Proteasome subunit beta (Trypanosoma cruzi) (UniProt O96673).
T3 sequence (whole entry): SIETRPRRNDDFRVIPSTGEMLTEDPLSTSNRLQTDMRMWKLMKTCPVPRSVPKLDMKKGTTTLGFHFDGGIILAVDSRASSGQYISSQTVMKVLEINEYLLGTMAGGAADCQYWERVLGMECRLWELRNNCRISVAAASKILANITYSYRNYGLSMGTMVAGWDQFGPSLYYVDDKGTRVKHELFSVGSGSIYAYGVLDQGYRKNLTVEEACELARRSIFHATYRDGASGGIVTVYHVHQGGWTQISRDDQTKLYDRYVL
In words: Trypanosoma cruzi proteasome chymotrypsin-like activity (TcProtChymo) assay. Further: in the data most compounds retested in dose-response had high values. The format is functional. The note with it: 9.37 µM.

The next assay is filed under the species Homo sapiens. In words: To identify inhibition of the IFN signalling (Jak-Stat) pathway via expression of an eGFP reporter gene under the control of an IFN-stimulated response element (ISRE) containing MxA promoter. To be noted: 30 µM. The class given is functional. In general terms: Reporter assays use an easily measured gene product as a stand-in for the process of interest.

Assay [7] has as its target T4, Tyrosyl-tRNA synthetase, putative (Trypanosoma cruzi (strain CL Brener)) (UniProt Q4DSP6).
T4 sequence (whole entry): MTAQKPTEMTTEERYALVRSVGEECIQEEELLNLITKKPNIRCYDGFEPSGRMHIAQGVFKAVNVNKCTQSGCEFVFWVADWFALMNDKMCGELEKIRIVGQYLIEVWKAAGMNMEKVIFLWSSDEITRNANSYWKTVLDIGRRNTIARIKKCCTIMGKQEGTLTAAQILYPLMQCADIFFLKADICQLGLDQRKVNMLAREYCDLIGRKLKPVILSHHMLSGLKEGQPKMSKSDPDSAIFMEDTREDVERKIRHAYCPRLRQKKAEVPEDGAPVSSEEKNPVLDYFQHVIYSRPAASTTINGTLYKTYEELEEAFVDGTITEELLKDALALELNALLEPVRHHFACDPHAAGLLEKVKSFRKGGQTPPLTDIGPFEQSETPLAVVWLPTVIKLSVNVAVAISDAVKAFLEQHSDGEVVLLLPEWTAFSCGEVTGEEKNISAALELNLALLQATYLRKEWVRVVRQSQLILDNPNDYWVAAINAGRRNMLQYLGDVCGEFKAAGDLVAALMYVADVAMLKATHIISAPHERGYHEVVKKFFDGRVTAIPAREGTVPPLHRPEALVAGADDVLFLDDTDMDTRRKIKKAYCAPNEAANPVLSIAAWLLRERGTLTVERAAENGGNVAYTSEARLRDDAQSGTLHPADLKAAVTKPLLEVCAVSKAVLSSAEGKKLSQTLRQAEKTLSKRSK
Put plainly: Trypanosoma cruzi tyrosyl tRNA synthetase (TcYRS) _High Tyrosine SOP. Further: in the data most compounds retested in dose-response had high values. The class given is functional. To be noted: 30 µM.

The target in assay [8] is T4, Tyrosyl-tRNA synthetase, putative (Trypanosoma cruzi (strain CL Brener)). Put plainly: Trypanosoma cruzi tyrosyl tRNA synthetase (TcYRS) SOP. The class given is functional. To be noted: 30 µM.
Assay [9] concerns the target Chromo domain-containing protein 1 (Saccharomyces cerevisiae (strain ATCC 204508 / S288c) (Baker's yeast)) (UniProt P32657). Put plainly: ScCHD-1 Enzyme Inhibition Assay. Further: in the data most compounds retested in dose-response had high values. The class given is functional. The note with it: 30 µM.

Sequence of Protein translocase subunit SecA (Escherichia coli (strain K12)) (P10408 whole entry): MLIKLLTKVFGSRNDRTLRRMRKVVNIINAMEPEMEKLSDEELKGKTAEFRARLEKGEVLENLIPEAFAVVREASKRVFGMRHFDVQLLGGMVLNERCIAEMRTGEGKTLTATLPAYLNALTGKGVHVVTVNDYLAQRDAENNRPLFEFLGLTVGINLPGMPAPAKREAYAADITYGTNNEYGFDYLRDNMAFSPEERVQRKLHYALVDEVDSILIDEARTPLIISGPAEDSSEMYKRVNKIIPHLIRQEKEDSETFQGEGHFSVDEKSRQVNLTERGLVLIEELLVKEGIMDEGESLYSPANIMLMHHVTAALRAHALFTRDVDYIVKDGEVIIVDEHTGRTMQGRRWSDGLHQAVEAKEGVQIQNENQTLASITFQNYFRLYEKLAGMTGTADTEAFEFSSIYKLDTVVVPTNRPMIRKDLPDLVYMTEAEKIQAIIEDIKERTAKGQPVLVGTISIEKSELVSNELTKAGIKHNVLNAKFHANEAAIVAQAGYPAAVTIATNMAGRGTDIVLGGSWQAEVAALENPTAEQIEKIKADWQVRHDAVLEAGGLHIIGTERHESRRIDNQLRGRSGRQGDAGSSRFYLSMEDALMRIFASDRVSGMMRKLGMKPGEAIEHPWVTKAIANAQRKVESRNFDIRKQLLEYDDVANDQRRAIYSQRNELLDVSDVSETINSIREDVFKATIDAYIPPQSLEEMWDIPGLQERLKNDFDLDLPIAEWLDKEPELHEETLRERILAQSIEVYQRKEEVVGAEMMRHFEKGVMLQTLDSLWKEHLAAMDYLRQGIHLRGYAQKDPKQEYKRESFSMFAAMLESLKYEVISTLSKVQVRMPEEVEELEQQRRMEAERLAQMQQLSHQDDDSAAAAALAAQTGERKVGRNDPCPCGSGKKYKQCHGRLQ
Sequence of Chromo domain-containing protein 1 (Saccharomyces cerevisiae (strain ATCC 204508 / S288c) (Baker's yeast)) (P32657 whole entry, the tested form may be a part): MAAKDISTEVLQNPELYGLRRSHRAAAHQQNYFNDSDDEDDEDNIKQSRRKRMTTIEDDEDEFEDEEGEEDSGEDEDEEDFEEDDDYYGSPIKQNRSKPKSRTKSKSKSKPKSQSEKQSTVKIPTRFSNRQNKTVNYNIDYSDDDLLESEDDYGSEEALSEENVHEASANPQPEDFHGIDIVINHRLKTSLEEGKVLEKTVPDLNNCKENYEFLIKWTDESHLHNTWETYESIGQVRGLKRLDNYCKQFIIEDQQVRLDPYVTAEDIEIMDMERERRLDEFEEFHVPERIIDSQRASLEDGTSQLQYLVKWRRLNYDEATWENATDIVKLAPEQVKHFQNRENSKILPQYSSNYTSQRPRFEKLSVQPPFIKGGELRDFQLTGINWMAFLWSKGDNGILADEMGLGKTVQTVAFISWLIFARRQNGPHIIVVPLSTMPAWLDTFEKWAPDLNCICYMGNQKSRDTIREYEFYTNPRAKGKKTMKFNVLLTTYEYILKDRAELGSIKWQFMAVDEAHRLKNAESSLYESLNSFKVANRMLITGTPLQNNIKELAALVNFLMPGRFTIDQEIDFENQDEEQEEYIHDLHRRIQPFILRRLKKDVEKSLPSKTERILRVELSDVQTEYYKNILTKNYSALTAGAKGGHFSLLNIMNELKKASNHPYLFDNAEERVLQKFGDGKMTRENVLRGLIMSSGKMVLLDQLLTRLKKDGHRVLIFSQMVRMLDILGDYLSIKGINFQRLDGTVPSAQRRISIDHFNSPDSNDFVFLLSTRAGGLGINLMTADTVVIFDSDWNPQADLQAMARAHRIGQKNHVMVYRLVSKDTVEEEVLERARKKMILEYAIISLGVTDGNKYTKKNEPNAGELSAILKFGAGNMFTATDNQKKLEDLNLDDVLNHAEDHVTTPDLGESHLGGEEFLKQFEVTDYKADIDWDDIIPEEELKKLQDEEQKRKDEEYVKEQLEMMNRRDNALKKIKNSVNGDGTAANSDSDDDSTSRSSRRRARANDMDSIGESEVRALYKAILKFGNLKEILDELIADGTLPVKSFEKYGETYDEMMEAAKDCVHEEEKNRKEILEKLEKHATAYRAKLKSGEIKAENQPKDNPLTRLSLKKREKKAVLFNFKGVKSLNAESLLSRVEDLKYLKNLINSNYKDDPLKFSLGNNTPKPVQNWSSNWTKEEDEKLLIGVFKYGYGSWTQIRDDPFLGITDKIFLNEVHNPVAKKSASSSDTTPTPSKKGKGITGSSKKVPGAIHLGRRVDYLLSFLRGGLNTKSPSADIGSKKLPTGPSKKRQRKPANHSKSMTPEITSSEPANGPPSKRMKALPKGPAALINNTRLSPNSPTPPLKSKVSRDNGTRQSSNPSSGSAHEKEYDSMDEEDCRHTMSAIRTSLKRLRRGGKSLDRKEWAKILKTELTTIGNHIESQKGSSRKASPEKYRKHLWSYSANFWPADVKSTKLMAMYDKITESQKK
Sequence of Sialic acid-binding Ig-like lectin 9 (Homo sapiens) (Q9Y336 whole entry): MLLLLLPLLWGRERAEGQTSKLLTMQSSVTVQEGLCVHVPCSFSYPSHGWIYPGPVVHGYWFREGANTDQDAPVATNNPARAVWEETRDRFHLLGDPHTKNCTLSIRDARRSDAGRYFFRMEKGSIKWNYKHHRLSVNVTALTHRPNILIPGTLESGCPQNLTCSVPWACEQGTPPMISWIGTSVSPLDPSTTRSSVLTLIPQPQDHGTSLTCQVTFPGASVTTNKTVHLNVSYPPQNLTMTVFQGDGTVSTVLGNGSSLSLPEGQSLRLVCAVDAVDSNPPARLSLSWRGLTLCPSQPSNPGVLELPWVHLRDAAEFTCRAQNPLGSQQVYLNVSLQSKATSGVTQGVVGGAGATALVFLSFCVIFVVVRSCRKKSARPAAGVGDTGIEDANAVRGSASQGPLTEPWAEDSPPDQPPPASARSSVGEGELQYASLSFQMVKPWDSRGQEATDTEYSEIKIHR

Regarding `COC(=O)c1cc(OCC2CCC2)cc(C(=O)N[C@@H]2CNCC[C@H]2O)c1`, the Percent Effect is -7.97% in assay [1]; 0% in [2]; -18.2% in [3]; 10.2% in assay [4]; -0.392% in the assay on Trypanosoma cruzi; -2.73% in assay [5]. Also, the Percent Effect in assay [6] was 4.44%; in the assay listed under Homo sapiens it was 36%; in assay [7], 0%; in assay [8], 0%; in assay [9], -7.21%.

As for `CC(C)C1CN(C(=O)c2ccc(N3CCCC3)nc2)CCS1` (stereo unspecified), the Percent Effect was -4.92% in assay [1]; 2.6% in assay [2]; 0.107% in [3]; 2.6% in assay [4]; -0.492% with Trypanosoma cruzi; 0% in assay [5]. Also, the Percent Effect in [6] was -1.17%; in the assay listed under Homo sapiens it was -12.6%; in assay [7], 4.3%; in assay [8], 6.17%; in assay [9], -1.7%.

Regarding `Cc1cccc(C(=O)NCCCN2CCN(c3ccccc3)CC2)c1`, the Percent Effect in [1] is -2.4%; in assay [2] it was 10.4%; in [3], -2.04%; in assay [4], -11.3%; in the assay with Trypanosoma cruzi, -7%; in [5], 5.81%. In addition, the Percent Effect in [6] was 12.7%; in the assay filed under Homo sapiens, 13.6%; in assay [7], 1.06%; in assay [8], 8.97%; in assay [9], -9.93%.

For `Cc1cc(C)c(CNC(=O)NCC(O)c2cccc(F)c2)c(=O)[nH]1` (stereo unspecified), the Percent Effect in assay [1] is -7%; in assay [2], 7.89%; in assay [3] it was 0.0351%; in assay [4], 13.9%; in the assay on Trypanosoma cruzi it was -0.0934%; in assay [5], -3.96%. Besides, the Percent Effect was 7.36% in assay [6]; 7.32% in the assay listed under Homo sapiens; 9.36% in assay [7]; 13.6% in [8]; -1.76% in assay [9].

Turning to `O=C(c1cscn1)N1CCC2(CCN(Cc3cccs3)CC2)C1`, the Percent Effect in assay [1] was -5.71%; in [2], 8.11%; in assay [3] it was 6.09%; in [4] it was -2.27%; in the assay on Trypanosoma cruzi it was 0.489%; in assay [5], 2.23%. Moreover, the Percent Effect amounted to 19% in [6]; 9.36% in the assay listed under Homo sapiens; 1.08% in assay [7]; 15.4% in [8]; 0.482% in [9].

As for `Cc1ccc(N2CCCC(N(C)Cc3cc(C)no3)C2)nn1` (stereo unspecified), the Percent Effect in assay [1] was -0.747%; in assay [2] it was 5.33%; in [3], -6.3%; in assay [4], 43.3%; with Trypanosoma cruzi, 5.55%; in assay [5], 23.4%. For the same molecule, the Percent Effect in assay [6] is 19.9%; in the assay filed under Homo sapiens it was 0.899%; in [7], 6.01%; in assay [8], 11.1%; in assay [9], -17.3%.

For `c1csc(CN2Cc3nccn3CC(Cn3cncn3)C2)n1` (stereo unspecified), the Percent Effect in [1] was 1.97%; in [2] it was 2.74%; in [3], 0.961%; in [4], 63.8%; in the assay with Trypanosoma cruzi it was -0.794%; in assay [5] it was 3.19%. For the same molecule, the Percent Effect in assay [6] is 11.2%; in the assay filed under Homo sapiens it was -1.52%; in assay [7], 4.17%; in assay [8], 13.6%; in assay [9], -0.0341%.

As to `CSCC(=O)N1CCC2(CC1)c1ccccc1CC2O` (stereo unspecified), the Percent Effect in assay [1] was -1.39%; in assay [2], 18.2%; in assay [3], 10.7%; in [4], 2.45%; in the assay with Trypanosoma cruzi, 2.26%; in assay [5] it was -4.14%. Also, the Percent Effect in assay [6] is 18.5%; in the assay listed under Homo sapiens, 5.92%; in assay [7], 5.38%; in assay [8], 11.1%; in [9], -3.92%.

In the case of `Cc1ccc(NC(=O)NC(C)c2nc[nH]n2)cc1` (stereo unspecified), the Percent Effect is -6.05% in assay [1]; -10.8% in assay [2]; -1.56% in assay [3]; -5.4% in assay [4]; -1.86% in the assay with Trypanosoma cruzi; -0.248% in assay [5]. Besides, the Percent Effect in [6] was 15.9%; in the assay filed under Homo sapiens it was -15.4%; in assay [7] it was 1.07%; in assay [8], 1.24%; in assay [9] it was -1.66%.

In the case of `COC(=O)C(c1cc(F)ccc1F)N(C)C(=O)c1cccnc1O` (stereo unspecified), the Percent Effect in [1] was -4.02%; in assay [2], 6.33%; in assay [3], 7.36%; in assay [4], -2.25%; in the assay on Trypanosoma cruzi, -1.33%; in assay [5] it was 0.645%. Besides, the Percent Effect was 10.3% in [6]; -7.9% in the assay listed under Homo sapiens; 1.04% in [7]; 12.7% in assay [8]; -12.9% in assay [9].

As to `O=C(c1ccoc1)N1CC[C@H]2OCC[C@@]2(COc2ncccc2F)C1`, the Percent Effect in assay [1] is -6.18%; in assay [2], 18.9%; in [3], -5.57%; in [4], 25.4%; in the assay with Trypanosoma cruzi, 3.23%; in assay [5], 2.73%. Moreover, the Percent Effect in assay [6] is 6.78%; in the assay listed under Homo sapiens, -2.11%; in [7] it was 4.3%; in [8], 21%; in [9], -7.11%.
